This is a sample that favours compounds with a hit; in the whole collection about 21% have one here.
VP16 counter = VP16 counterscreen qHTS for inhibitors of ROR gamma transcriptional activity. Potency, µM (highest dose often 53.6 µM), for the others: at the top dose activity, negative = inhibition, hits mostly inhibitors. 310,000 tested, 3.5% active. Drosophila S2 Gal4-VP16 UAS-luciferase, luminescence, 20 h. AID 2546, 2010;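 note: Gal4-VP16 expression switched on by copper sulfate through the metallothionein promoter; potency is the fitted concentration of half-maximal effect; nearly all actives have a fitted effect of over 50% in size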
IL1B secr inh = qHTS for Inhibitors of Inflammasome Signaling: IL-1-beta AlphaLISA Primary Screen | activity change, % at 57.5 µM | 360,000 tested, 4.7% active | THP-1 LPS/ATP IL-1B secretion, AlphaLISA, 16 h; active compounds read low; in the data active = activity change below about -50%; inconclusive = mostly about -30% to -49%
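Secreted IL-1B measured by AlphaLISA bead assay after 16 h compound exposure of THP-1 cells; compounds (final up to 57.5 uM) added 1 h before LPS (250 ng/mL) and ATP (1.25 mM) stimulation; lower signal means less secretion.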
DT40 TDP1 CPT = qHTS for Inhibitors of human tyrosyl-DNA phosphodiesterase 1 (TDP1): qHTS in cells in presence of CPT | chicken DT40 Tdp1-/-;hTDP1 cells + 20 nM CPT, ATP luminescence, 48 h | AID 686979, 2013 | 420,000 tested, 12% active | Potency, µM (series often up to 46.2 µM), inactives show at the top dose activity change, negative = growth inhibition, actives largely listed as inhibitors; note: potency is the fitted concentration of half-maximal effect; nearly all actives have a fitted effect of over 55% in size
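Chicken DT40 Tdp1-/- cells complemented with human TDP1, 400 cells/well, exposed to compounds plus 20 nM camptothecin for at least 48 h at 37 C; viability read as ATP content by CellTiter-Glo luminescence.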
RORg inh = qHTS for inhibitors of ROR gamma transcriptional activity | Nuclear receptor ROR-gamma (Mus musculus), P51450 | Drosophila S2 Gal4-RORgamma UAS-luciferase reporter, 20 h | Potency, µM (titrated, usually from 53.6 µM), without a hit: at the top dose activity change, negative = inhibition, most hits filed as inhibitors | 310,000 tested, 5.4% active | AID 2551, 2010; note: potency is the fitted concentration of half-maximal effect; nearly all actives have a fitted effect of over 60% in size
Target sequence (P51450 whole entry, looked up, the tested form may be a part): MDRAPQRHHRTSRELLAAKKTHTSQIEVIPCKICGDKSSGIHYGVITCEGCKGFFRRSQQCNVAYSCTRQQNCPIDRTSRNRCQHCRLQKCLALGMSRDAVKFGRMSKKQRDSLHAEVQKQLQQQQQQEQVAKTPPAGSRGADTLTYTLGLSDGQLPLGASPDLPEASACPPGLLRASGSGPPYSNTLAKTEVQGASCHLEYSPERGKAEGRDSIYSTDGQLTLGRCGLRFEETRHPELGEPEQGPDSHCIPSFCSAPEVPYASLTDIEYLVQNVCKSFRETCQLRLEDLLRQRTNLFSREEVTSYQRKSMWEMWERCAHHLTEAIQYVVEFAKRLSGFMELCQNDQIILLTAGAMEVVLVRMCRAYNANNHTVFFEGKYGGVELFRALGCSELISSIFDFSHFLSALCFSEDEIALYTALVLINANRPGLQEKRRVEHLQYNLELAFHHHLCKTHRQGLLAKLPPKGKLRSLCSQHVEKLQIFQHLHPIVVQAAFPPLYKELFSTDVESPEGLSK
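Using a luciferase readout, inhibitors were identified by reduced reporter activity in Drosophila cells coexpressing a copper-inducible Gal4–ROR gamma fusion and UAS-driven Photinus luciferase, incubated 20 hr after 700 uM copper sulfate.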
ELG1 repair inh = qHTS screen for small molecules that inhibit ELG1-dependent DNA repair in human embryonic kidney (HEK293T) cells expressing luciferase-tagged ELG1 | HEK293T ELG1-luciferase reporter, luminescence, 16 h; DNA damage induced by 5-fluorouridine | Potency, µM (top dose mostly 46.1 µM), inactives show at the top dose activity change, negative = inhibition, most hits filed as inhibitors | 330,000 tested, 2.3% active | AID 504467, 2011; note: potency is the fitted concentration of half-maximal effect; nearly all actives have a fitted effect of over 55% in size
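HEK293T cells expressing luciferase-tagged ELG1 (2,000/well) received 5-Fluorouridine plus compound or DMSO for 16 hr at 37 °C. Luciferase was read by ONE-Glo luminescence after 30 min at room temperature.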
TDP1 cell noCPT = qHTS for Inhibitors of human tyrosyl-DNA phosphodiesterase 1 (TDP1): qHTS in cells in absence of CPT; Potency, µM (doses to about 46.2 µM), for inactives: at the top dose activity change, negative = growth inhibition, hits mostly inhibitors; 420,000 tested, 15% active; DT40 Tdp1-/- hTDP1 cells, no CPT, ATP luminescence, 48 h; note: potency is the fitted concentration of half-maximal effect; nearly all actives have a fitted effect of over 55% in size
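Readout: luminescence from CellTiter-Glo after 30 min in the dark at RT. Cells: DT40 Tdp1-/- with stable hTDP1, 400/well. Exposure: compounds alone, ≥48 hr, 37 °C.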
* = called active by the depositor; ? = inconclusive; . = not tested or not shown; [ ] = remark or other dose. Unless noted, calls come from the whole dose curve; as a rule, active = well fitted curve in the direction sought with a large enough effect; inconclusive = small, poorly fitted or top-dose-only effect, or another doubt; inactive = no such curve, though single readings can be large; an effect the other way counts as inactive or inconclusive. % is set by controls: 0 for no effect and ±100 for the full control effect.

SMILES	VP16 counter	IL1B secr inh	DT40 TDP1 CPT	RORg inh	ELG1 repair inh	TDP1 cell noCPT
NC(=O)c1cc[n+](CC2=C(C(=O)[O-])N3C(=O)[C@@H](NC(=O)Cc4cccs4)[C@H]3SC2)cc1	.	.	-5.6%[21.1 µM]	.	.	-19.5%[21.1 µM]
Cc1nnsc1S(=O)c1ccc(F)cc1 (stereo unspecified)	3.7%	-50.3*	-8.5%	-0.1%	-0.5%	14.6%
Cc1cccc(-c2ccc(NC(=O)C3CCN(CC4CC4)CC3)cc2)c1	1.9%	?	?	-0.1%	16.8%	18.4µM*
O=C(CN1C=NS(=O)(=O)c2ccccc21)Nc1ccc(Br)cc1	.	.	1.8%	.	.	?
Nc1[nH]c(N=NC(=O)c2ccc(F)cc2)c2ccccc12	14.1µM*	0.0	1.4%	3.55µM*	?	-26.7%
Cc1cccc(C(=O)NCC(=O)NCC(c2ccco2)N2CCCCC2)c1 (stereo unspecified)	.	1.1	-8.9%	.	8.1%	-0.9%
COc1ccc(S(=O)(=O)Nc2ccc3c(c2)C(=O)N([C@H](C)CO)C[C@H](C)[C@@H](CN(C)S(=O)(=O)c2c(C)noc2C)O3)cc1	.	-5.7	-1.0%	.	?	-20.4%
Cn1c(=O)[nH]c(=O)c2c1nc(Sc1nc3ccccc3s1)n2Cc1ccccc1	?	-4.5	8.2µM*	14.9%	?	6.51µM*
O=C(O)c1ccc(N/N=C/c2ccc(OC(=O)c3cccc(Cl)c3)cc2)cc1	0.355µM*	-9.8	-13.3%	?	?	9.8%
CCN(CC)C1Oc2cc3c(cc2C(c2cc(OC)c(O)c(OC)c2)C1C)OCO3 (stereo unspecified)	.	27.0	?	.	.	?
COc1ccccc1NC(=O)CSc1ncc(CO)n1Cc1ccc(F)cc1	2.7%	-7.8	?	-29.9%	1.1%	?
COc1ccc(Cl)cc1CNC[C@H]1O[C@@H](n2cnc3c(=O)[nH]c(N)nc32)[C@H](O)[C@@H]1O	.	-21.7	-13.5%	.	.	-2.0%
COc1ccc(/C=C/C(=O)N2CCC(c3nc4ccccc4o3)CC2)cc1OC	.	.	?	.	.	16.4µM*
O=[N+]([O-])c1ccc(Cl)c(CN2CCN(c3ncccn3)CC2)c1	-3.7%	-17.3	-0.6%	5.7%	12.5%	-18.8%
O=C(CSc1c2c(nc3cc(Cl)ccc13)CCCC2)NCCCN1CCOCC1	5.6%	-100.9*	?	-11.3%	-9.1%	?
CC(NS(=O)(=O)c1ccc(OCC(=O)N2CCOCC2)cc1)c1ccccc1 (stereo unspecified)	2.2%	-11.8	-2.9%	12.8%	0.8%	0.5%
COc1cc([N+](=O)[O-])ccc1NC(=O)c1cccc(NC(=O)C(C)C)c1	-0.6%	.	?	5.7%	?	29.1µM*
C=CC[C@@H](CC(=O)N(CCO)Cc1ccccc1)C(=O)N[C@@H](COC(=O)[C@@H](CC=C)CC(=O)OC(C)(C)C)Cc1c[nH]c2ccccc12	.	-62.3*	25.9µM*	.	?	20.6µM*
Cc1cc2nc(-c3ccc(Cl)cc3)cc(C(F)(F)F)n2n1	.	.	-29.0%	.	.	-24.2%
CC(C)(C)C(=O)NC(=S)N1CCc2ccccc21	?	11.9	-5.5%	5.01µM*	-6.8%	-26.7%
CN(C)NC(=S)Nc1ccc(Cl)cc1	2.24µM*	-2.9	-13.7%	?	0.0%	-6.5%
CN(C)C(=O)CCC(=O)NCC1Cc2cccc(-c3ccccc3C(F)(F)F)c2O1 (stereo unspecified)	.	.	?	.	.	-22.9%
O=C1c2[nH]nc(-c3ccccc3O)c2C(c2ccccc2F)N1Cc1ccco1 (stereo unspecified)	-4.6%	75.2	?	?	-7.2%	?
CC(O)(c1ccccc1)c1nc(-c2ccc(S(C)(=O)=O)cc2)cs1 (stereo unspecified)	.	10.2	-20.6%	.	.	?
CCN1CCN(CC(=O)N2CCCC(C(=O)c3ccc(Oc4ccccc4)cc3)C2)CC1 (stereo unspecified)	?	-14.3	?	7.94µM*	?	?
SMILES	VP16 counter	IL1B secr inh	DT40 TDP1 CPT	RORg inh	ELG1 repair inh	TDP1 cell noCPT
Cc1sc(NC(=O)Nc2ccccc2)c(C(N)=O)c1C	?	-76.0*	?	-11.3%	?	-23.7%
Cc1ccc(CS(=O)(=O)c2ccccc2-c2nnc(-c3ccc(Cl)cc3)o2)cc1	-12.5%	21.4	?	-3.5%	1.0%	18.4µM*
CCn1c(N2CCN(C(=S)NCCc3ccccc3)CC2)nc2ccccc21	9.4%	?	?	-0.3%	?	25.9µM*
CCCN(CCC)CCCNC(=O)c1cc2c(=O)n(C)c3ccccc3c2s1	.	.	?	.	.	18.4µM*
COc1cccc(C(=O)c2cn(CC(=O)Nc3cccc(C)c3C)c3nc(C)ccc3c2=O)c1	.	.	-18.2%	.	.	-12.6%
COCCN(CCOC)c1nc(-c2ccc([N+](=O)[O-])cc2)nc2ccccc12	-8.1%	8.6	0.581µM*	?	-3.5%	6.51µM*
COc1ccc(N2CCN(CC(=O)c3ccc(O)c(C)c3O)CC2)cc1	-7.9%	7.7	?	12.2%	-10.1%	20.6µM*
Cc1ccc(CN(Cc2cc3cc4c(cc3[nH]c2=O)OCCO4)Cc2nnnn2Cc2ccco2)cc1	1.6%	?	?	1.8%	23.1µM*	?
Cc1[nH]c2ccccc2c1C(=O)C(=O)NCc1nnnn1-c1ccc(F)cc1	.	6.6	-8.1%	.	.	-24.7%
CCOC(=O)c1ccccc1NC(=O)c1nc2nccc(C)n2n1	-8.6%	-12.1	?	-1.2%	?	18.4µM*
COc1cccc(NC(=S)N(Cc2ccccn2)Cc2ccccc2Cl)c1	?	?	?	6.31µM*	?	-95.3%
CCN1C(=O)C(O)(CC(=O)c2ccc3c(c2)OCCO3)c2ccccc21 (stereo unspecified)	2.3%	-3.7	-7.5%	-7.2%	8.8%	-19.9%
O=C(NC1=NCCS1)c1ccc(Cl)c(Cl)c1	?	19.9	-0.7%	11.2µM*	?	-0.5%

Assay outcomes (PubChem BioAssay)
